Data as given in PubChem BioAssay AID1159580 (chemical genetic matrix, 2015).
The campaign covered roughly 5,500 compounds. About 2,000 (36%) were called active. Inconclusive results (about 18%) are left out. Rule as the data show it: active = normalized growth mostly below about 0.91 (no sharp cut-off); inconclusive = no clear call, values can overlap the other calls; inactive = mostly above about 0.92. The list shows a part of the results.

Assay: chemical genetic growth profiling, strain panel (AID 1159580);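 also: tested at 20 µM; growth read once vehicle control cultures reached saturation at 30 °C; 1 = growth at the plate median or of vehicle wells; lower values mean less growth of the strain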
Conditions: growth OD

Measured: normalized growth

CN1C2CC3C[C@H]1C(O3)C2O (some centres undefined)
inactive: S. cerevisiae deletion strains, locus YAL021C, strain ccr4, hits give low values 1.01 | S. cerevisiae deletion strains, locus YAL026C, strain drs2, hits give low values 1.02 | S. cerevisiae deletion strains, locus YAL030W, strain snc1, hits give low values 0.982 | S. cerevisiae deletion strains, locus YBL061C, strain skt5, hits give low values 1.02 | S. cerevisiae deletion strains, locus YBR009C, strain hhf1, hits give low values 1.03 | S. cerevisiae deletion strains, locus YBR021W, strain FUR4, hits give low values 0.99 | S. cerevisiae deletion strains, locus YBR023C, strain chs3, hits give low values 1.02 | S. cerevisiae deletion strains, locus YBR171W, strain sec66, hits give low values 1.03 | S. cerevisiae deletion strains, locus YBR229C, strain ROT2, hits give low values 1.01 | S. cerevisiae deletion strains, locus YBR231C, strain swc5, hits give low values 1.01 | S. cerevisiae deletion strains, locus YBR279W, strain paf1, hits give low values 1.01 | S. cerevisiae deletion strains, locus YCL011C, strain gbp2, hits give low values 1.02 | S. cerevisiae deletion strains, locus YCL016C, strain dcc1, hits give low values 1.02 | S. cerevisiae deletion strains, locus YCL029C, strain bik1, hits give low values 1.04 | S. cerevisiae deletion strains, locus YCL061C, strain MRC1, hits give low values 1.01 | S. cerevisiae deletion strains, locus YCL069W, strain vba3, hits give low values 1.01 | S. cerevisiae deletion strains, locus YCR088W, strain abp1, hits give low values 1.02 | S. cerevisiae deletion strains, locus YDL005C, strain med2, hits give low values 1.02 | S. cerevisiae deletion strains, locus YDL035C, strain GPR1, hits give low values 1.02 | S. cerevisiae deletion strains, locus YDL040C, strain nat1, hits give low values 0.997 | S. cerevisiae deletion strains, locus YDL074C, strain BRE1, hits give low values 1.04 | S. cerevisiae deletion strains, locus YDL101C, strain DUN1, hits give low values 1.01 | S. cerevisiae deletion strains, locus YDL185W, strain tfp1, hits give low values 1.04 | S. cerevisiae deletion strains, locus YDL192W, strain arf1, hits give low values 1.04 | S. cerevisiae deletion strains, locus YDR001C, strain nth1, hits give low values 1.02 | S. cerevisiae deletion strains, locus YDR069C, strain doa4, hits give low values 0.971 | S. cerevisiae deletion strains, locus YDR101C, strain arx1, hits give low values 1.03 | S. cerevisiae deletion strains, locus YDR137W, strain rgp1, hits give low values 1.02 | S. cerevisiae deletion strains, locus YDR159W, strain sac3, hits give low values 0.964 | S. cerevisiae deletion strains, locus YDR162C, strain NBP2, hits give low values 1.01 | S. cerevisiae deletion strains, locus YDR195W, strain ref2 0.995 | S. cerevisiae deletion strains, locus YDR297W, strain sur2, hits give low values 0.958 | S. cerevisiae deletion strains, locus YDR318W, strain mcm21, hits give low values 1.03 | S. cerevisiae deletion strains, locus YDR334W, strain swr1, hits give low values 1.02 | S. cerevisiae deletion strains, locus YDR335W, strain msn5, hits give low values 0.982 | S. cerevisiae deletion strains, locus YDR388W, hits give low values 1.03 | S. cerevisiae deletion strains, locus YDR392W, strain spt3, hits give low values 0.985 | S. cerevisiae deletion strains, locus YDR502C, strain sam2, hits give low values 1.02 | S. cerevisiae deletion strains, locus YEL003W, strain gim4, hits give low values 1.02 | S. cerevisiae deletion strains, locus YEL037C, strain rad23, hits give low values 1.02 | S. cerevisiae deletion strains, locus YEL061C, strain CIN8 (second series), hits give low values 1.03 | S. cerevisiae deletion strains, locus YEL061C, strain CIN8, hits give low values 1.01 | S. cerevisiae deletion strains, locus YER015W, strain faa2, hits give low values 1.01 | S. cerevisiae deletion strains, locus YER016W, strain bim1, hits give low values 1.01 | S. cerevisiae deletion strains, locus YER110C, hits give low values 1.04 | S. cerevisiae deletion strains, locus YER111C, strain swi4, hits give low values 1.02 | S. cerevisiae deletion strains, locus YER155C, strain BEM2 (second series), hits give low values 0.994 | S. cerevisiae deletion strains, locus YER155C, strain BEM2, hits give low values 1 | S. cerevisiae deletion strains, locus YER167W, strain BCK2, hits give low values 1.01 | S. cerevisiae deletion strains, locus YFR010W, strain ubp6, hits give low values 1.03 | S. cerevisiae deletion strains, locus YGL078C, strain dbp3, hits give low values 1.02 | S. cerevisiae deletion strains, locus YGL086W, strain mad1, hits give low values 1 | S. cerevisiae deletion strains, locus YGL167C, strain pmr1, hits give low values 1.02 | S. cerevisiae deletion strains, locus YGL173C, strain kem1, hits give low values 1.02 | S. cerevisiae deletion strains, locus YGL227W, strain vid30, hits give low values 1.01 | S. cerevisiae deletion strains, locus YGL240W, strain doc1, hits give low values 0.972 | S. cerevisiae deletion strains, locus YGL248W, strain PDE1, hits give low values 1.01 | S. cerevisiae deletion strains, locus YGL253W, strain hxk2, hits give low values 1.01 | S. cerevisiae deletion strains, locus YGR078C, strain PAC10, hits give low values 1.02 | S. cerevisiae deletion strains, locus YGR135W, strain pre9, hits give low values 1.02 | S. cerevisiae deletion strains, locus YGR252W, strain gcn5, hits give low values 1.02 | S. cerevisiae deletion strains, locus YHR013C, strain ard1, hits give low values 1.01 | S. cerevisiae deletion strains, locus YHR027C, strain rpn1, hits give low values 1 | S. cerevisiae deletion strains, locus YHR030C, strain SLT2, hits give low values 1.01 | S. cerevisiae deletion strains, locus YHR079C, strain IRE1 (second series), hits give low values 1.03 | S. cerevisiae deletion strains, locus YHR094C, strain hxt1, hits give low values 1.03 | S. cerevisiae deletion strains, locus YHR129C, strain ARP1, hits give low values 1 | S. cerevisiae deletion strains, locus YHR142W, strain chs7, hits give low values 1.04 | S. cerevisiae deletion strains, locus YHR200W, strain rpn10, hits give low values 1.02 | S. cerevisiae deletion strains, locus YIL066C, strain RNR3, hits give low values 1.01 | S. cerevisiae deletion strains, locus YIL073C, strain SPO22, hits give low values 1.08 | S. cerevisiae deletion strains, locus YIL125W, strain kgd1, hits give low values 1.02 | S. cerevisiae deletion strains, locus YIR030C, strain dcg1, hits give low values 1.03 | S. cerevisiae deletion strains, locus YJL092W, strain hpr5, hits give low values 1.02 | S. cerevisiae deletion strains, locus YJL095W, strain BCK1 (second series), hits give low values 0.985 | S. cerevisiae deletion strains, locus YJL095W, strain BCK1, hits give low values 1.01 | S. cerevisiae deletion strains, locus YJL115W, strain asf1, hits give low values 1.03 | S. cerevisiae deletion strains, locus YJL129C, strain trk1, hits give low values 1.04 | S. cerevisiae deletion strains, locus YJL134W, strain LCB3, hits give low values 1.01 | S. cerevisiae deletion strains, locus YJL154C, strain vps35, hits give low values 1.01 | S. cerevisiae deletion strains, locus YJL164C, strain tpk1, hits give low values 0.999 | S. cerevisiae deletion strains, locus YJL166W, strain qcr8, hits give low values 0.996 | S. cerevisiae deletion strains, locus YJL168C, strain set2, hits give low values 1.02 | S. cerevisiae deletion strains, locus YJL187C, strain SWE1 (second series), hits give low values 1.01 | S. cerevisiae deletion strains, locus YJL187C, strain SWE1, hits give low values 0.969 | S. cerevisiae deletion strains, locus YJR043C, strain POL32, hits give low values 0.999 | S. cerevisiae deletion strains, locus YJR075W, strain HOC1, hits give low values 1.01 | S. cerevisiae deletion strains, locus YKL009W, strain mrt4, hits give low values 1.02 | S. cerevisiae deletion strains, locus YKL068W, hits give low values 1.03 | S. cerevisiae deletion strains, locus YKL085W, strain MDH1 (second series), hits give low values 1.01 | S. cerevisiae deletion strains, locus YKL085W, strain MDH1, hits give low values 1.01 | S. cerevisiae deletion strains, locus YKL160W, strain elf1, hits give low values 1 | S. cerevisiae deletion strains, locus YKL190W, strain CNB1, hits give low values 1.01 | S. cerevisiae deletion strains, locus YKR001C, strain vps1, hits give low values 1.03 | S. cerevisiae deletion strains, locus YKR026C, strain gcn3, hits give low values 1.01 | S. cerevisiae deletion strains, locus YKR091W, strain srl3, hits give low values 1.01 | S. cerevisiae deletion strains, locus YLL001W, strain dnm1, hits give low values 1.03 | S. cerevisiae deletion strains, locus YLL026W, hits give low values 1.01 | S. cerevisiae deletion strains, locus YLL041C, strain sdh2, hits give low values 0.997 | S. cerevisiae deletion strains, locus YLR027C, strain aat2, hits give low values 0.975 | S. cerevisiae deletion strains, locus YLR039C, strain RIC1, hits give low values 1.07 | S. cerevisiae deletion strains, locus YLR058C, strain SHM2, hits give low values 1.01 | S. cerevisiae deletion strains, locus YLR102C, strain apc9, hits give low values 1.04 | S. cerevisiae deletion strains, locus YLR221C, strain rsa3, hits give low values 1.01 | S. cerevisiae deletion strains, locus YLR258W, strain gsy2, hits give low values 0.983 | S. cerevisiae deletion strains, locus YLR262C, strain YPT6 (second series), hits give low values 1.05 | S. cerevisiae deletion strains, locus YLR262C, strain YPT6, hits give low values 1.08 | S. cerevisiae deletion strains, locus YLR268W, strain sec22, hits give low values 1.03 | S. cerevisiae deletion strains, locus YLR320W, strain mms22, hits give low values 1.02 | S. cerevisiae deletion strains, locus YLR330W, strain CHS5, hits give low values 1.01 | S. cerevisiae deletion strains, locus YLR342W, strain FKS1 (second series), hits give low values 1 | S. cerevisiae deletion strains, locus YLR342W, strain FKS1, hits give low values 1.01 | S. cerevisiae deletion strains, locus YLR357W, strain rsc2, hits give low values 1.03 | S. cerevisiae deletion strains, locus YLR370C, strain arc18, hits give low values 0.979 | S. cerevisiae deletion strains, locus YLR371W, strain rom2, hits give low values 1.02 | S. cerevisiae deletion strains, locus YLR384C, strain iki3, hits give low values 1 | S. cerevisiae deletion strains, locus YLR418C, strain cdc73, hits give low values 1.03 | S. cerevisiae deletion strains, locus YML016C, strain PPZ1, hits give low values 1.02 | S. cerevisiae deletion strains, locus YML032C, strain rad52, hits give low values 1.02 | S. cerevisiae deletion strains, locus YML120C, strain ndi1, hits give low values 1.03 | S. cerevisiae deletion strains, locus YML124C, strain tub3, hits give low values 1.03 | S. cerevisiae deletion strains, locus YMR058W, strain fet3, hits give low values 1.02 | S. cerevisiae deletion strains, locus YMR078C, strain ctf18, hits give low values 1.03 | S. cerevisiae deletion strains, locus YMR125W, strain sto1, hits give low values 1.01 | S. cerevisiae deletion strains, locus YMR129W, hits give low values 0.986 | S. cerevisiae deletion strains, locus YMR205C, strain PFK2, hits give low values 0.974 | S. cerevisiae deletion strains, locus YMR223W, strain ubp8, hits give low values 1.03 | S. cerevisiae deletion strains, locus YMR231W, strain pep5, hits give low values 0.988 | S. cerevisiae deletion strains, locus YMR307W, strain GAS1, hits give low values 0.99 | S. cerevisiae deletion strains, locus YNL067W, strain RPL9B, hits give low values 1 | S. cerevisiae deletion strains, locus YNL071W, strain lat1, hits give low values 1.02 | S. cerevisiae deletion strains, locus YNL153C, strain GIM3, hits give low values 1.01 | S. cerevisiae deletion strains, locus YNL209W, strain ssb2, hits give low values 1.01 | S. cerevisiae deletion strains, locus YNL233W, strain BNI4, hits give low values 1.01 | S. cerevisiae deletion strains, locus YNL248C, strain rpa49, hits give low values 1.02 | S. cerevisiae deletion strains, locus YNL250W, strain rad50, hits give low values 1.03 | S. cerevisiae deletion strains, locus YNL271C, strain bni1, hits give low values 1.03 | S. cerevisiae deletion strains, locus YNL298W, strain CLA4, hits give low values 1.02 | S. cerevisiae deletion strains, locus YNL307C, strain MCK1, hits give low values 1.05 | S. cerevisiae deletion strains, locus YNL322C, strain KRE1 (second series), hits give low values 1.02 | S. cerevisiae deletion strains, locus YNR049C, strain mso1, hits give low values 0.982 | S. cerevisiae deletion strains, locus YNR052C, strain pop2, hits give low values 1.01 | S. cerevisiae deletion strains, locus YOL012C, strain htz1 1.37 | S. cerevisiae deletion strains, locus YOL147C, strain pex11, hits give low values 1.03 | S. cerevisiae deletion strains, locus YOR001W, strain rrp6, hits give low values 0.987 | S. cerevisiae deletion strains, locus YOR061W, strain CKA2, hits give low values 1.02 | S. cerevisiae deletion strains, locus YOR069W, strain VPS5, hits give low values 1.01 | S. cerevisiae deletion strains, locus YOR070C, strain gyp1, hits give low values 1.01 | S. cerevisiae deletion strains, locus YOR080W, strain dia2, hits give low values 1.02 | S. cerevisiae deletion strains, locus YOR083W, strain WHI5, hits give low values 1 | S. cerevisiae deletion strains, locus YOR106W, strain vam3, hits give low values 1.03 | S. cerevisiae deletion strains, locus YOR136W, strain idh2, hits give low values 1.03 | S. cerevisiae deletion strains, locus YOR144C, strain elg1, hits give low values 1.03 | S. cerevisiae deletion strains, locus YOR184W, strain ser1, hits give low values 1.04 | S. cerevisiae deletion strains, locus YOR265W, strain rbl2, hits give low values 1.01 | S. cerevisiae deletion strains, locus YOR270C, strain vph1, hits give low values 1.04 | S. cerevisiae deletion strains, locus YOR290C, strain snf2, hits give low values 0.99 | S. cerevisiae deletion strains, locus YOR316C, strain cot1, hits give low values 1.04 | S. cerevisiae deletion strains, locus YPL051W, strain arl3, hits give low values 1.01 | S. cerevisiae deletion strains, locus YPL078C, strain atp4, hits give low values 1.02 | S. cerevisiae deletion strains, locus YPL106C, strain sse1, hits give low values 0.995 | S. cerevisiae deletion strains, locus YPL240C, strain hsp82, hits give low values 0.997 | S. cerevisiae deletion strains, locus YPL241C, strain CIN2, hits give low values 1.01 | S. cerevisiae deletion strains, locus YPR119W, strain clb2, hits give low values 1.03 | S. cerevisiae deletion strains, locus YPR141C, strain kar3, hits give low values 1.04 | S. cerevisiae deletion strains, locus YPR163C, strain tif3, hits give low values 1.04 | S. cerevisiae deletion strains, locus YPR167C, strain met16, hits give low values 1.02 | S. cerevisiae deletion strains, strain wtn01, hits give low values 1.04 | S. cerevisiae strains, strain wild type, hits give low values 1.02
